Measured values: PMC5540273 (PLoS ONE, 2017)

Key:
Conditions in all cases: concentration: 1 μM, replicates: in singlicate; n = 1
[1] = tested on: BMX
[2] = tested on: BRAF
[3] = tested on: T1, BRK
T1 construct: gene PTK6

[4] = tested on: BRSK1
[5] = tested on: BRSK2
[6] = tested on: BTK
[7] = tested on: BUB1
[8] = tested on: CAMK1B
[9] = tested on: CAMK1D
[10] = tested on: CAMK1G
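Note: KINOMEscan kinase panel screen.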

SMILES	%Inh [1] [%]	%Inh [2] [%]	%Inh [3] [%]	%Inh [4] [%]	%Inh [5] [%]	%Inh [6] [%]	%Inh [7] [%]	%Inh [8] [%]	%Inh [9] [%]	%Inh [10] [%]
c1ccc(Oc2ccc(Nc3ccnc4cc(-c5ccc(CN6CCCCC6)o5)ccc34)cc2)nc1 [GW567143]	6	2	96.5	6	0	0	18	0	19	0
Nc1ncnc2scc(-c3ccc(NC(=O)Cc4cc(F)ccc4F)cc3)c12.O=C(O)C(F)(F)F [SB-731254-M]	0	4	6	2	38	0	0	0	11	15
COc1cc(Nc2nccc(N3CCC(NS(=O)(=O)c4ccc(NC(C)=O)cc4)CC3)n2)cc(OC)c1OC [GSK1379825]	32	14	40	0	1	0	48	35	15	5
O=C(O)C(F)(F)F.O=c1[nH]ccc2nc(N[C@@H]3CCNC3)nc(Nc3ccc4c(c3)S(=O)(=O)CC4)c12 [GSK2181306]	24	0	18	52	46	29	90.5	98.7	98.6	82
Cc1ccc(O)cc1Nc1ccnc2ccc(C(C)(C)C)cc12 [GW856805]	19	63	91.4	5	20	0	30	29	28	0
Nc1cccc(-c2ccc3c(N)n[nH]c3c2)c1 [GSK2193613]	5	0	8	58	51	0	21	21	25	4
COc1cccc(C2=C(Nc3cccc(O)c3)C(=O)NC2=O)c1 [SB-390771]	4	0	33	7	7	0	42	29	13	0
COc1ccc(C2=C(Nc3cccc(O)c3)C(=O)NC2=O)cc1 [SB-390766]	0	6	21	7	49	0	50	73	27	26
CN(C)CCNS(=O)(=O)c1ccc(-c2ccnc3[nH]ccc23)cc1 [GSK977620]	9	0	16	19	0	0	29	0	66	8
CN(c1ccc2c(c1)nc(NCc1ccccc1)n2C)c1ccnc(Nc2ccc(CS(C)(=O)=O)cc2)n1.Cl [GW811603]	0	96.8	79	0	0	64	0	46	5	0
Fc1cc(Cl)ccc1Nc1ccnc2cc(-c3ccc(CN4CCSCC4)o3)ccc12 [GW560106]	20	2	92.3	0	0	37	38	10	11	0
CCn1c(-c2nonc2N)nc2c(-c3ccccc3)ncc(OCCCN)c21.O=C(O)C(F)(F)F.O=C(O)C(F)(F)F [GSK260205]	0	0	0	0	0	0	96.2	7	6	4
N#CC1(c2cccc(C(=O)Nc3cccc(Oc4ccc5nc(NC(=O)C6CC6)sc5n4)c3)c2)CC1	0	99.9	18	13	0	6	0	0	2	0
Cc1cccc(Nc2nc(N[C@H]3CCCC[C@H]3N)ncc2C(N)=O)c1.Cl [GSK986310]	13	0	20	16	13	0	89	91.4	61	23
NCCC(NC(=O)c1cc(Br)c(-c2ccnc3[nH]ccc23)s1)c1ccccc1.O=C(O)C(F)(F)F.O=C(O)C(F)(F)F (centres unmarked) [GSK1307810]	25	0	34	1	19	24	68	52	34	21
O=C(Nc1n[nH]c2cc(-c3cccs3)ccc12)C1CC1 [SB-731284]	11	68	0	54	30	54	0	0	6	0
CCNc1nccc(-c2c(-c3ccc(F)cc3)ncn2C2CCN(C)CC2)n1	6	0	0	0	0	0	63	0	17	5
CC(=O)Nc1cn2nc(Oc3cccc(NC(=O)c4cccc(C(F)(F)F)c4)c3)ccc2n1	25	99.7	92.1	0	0	4	0	0	24	0
O=C1NC(=O)C(c2ccccc2Cl)=C1Nc1cccc(Cl)c1 [SB-342409]	19	0	22	0	0	0	22	3	21	18
Cl.Cl.NCC(NC(=O)c1cc(-c2cccnc2)c(-c2ccnc3[nH]ccc23)s1)c1ccccc1 (centres unmarked) [GSK1323434]	36	21	7	5	0	0	77	7	18	3
Cn1cc(-c2ccc3c(c2)CCN3C(=O)Cc2cc(F)cc(F)c2F)c2c(N)ncnc21 [GSK2634140]	11	0	22	6	0	0	9	7	28	0
Cn1cc(-c2ccc3c(c2)CCN3C(=O)Cc2cc(F)cc(C(F)(F)F)c2)c2c(N)ncnc21 [GSK2635225]	15	0	44	0	5	0	11	41	11	0

SMILES	%Inh [1] [%]	%Inh [2] [%]	%Inh [3] [%]	%Inh [4] [%]	%Inh [5] [%]	%Inh [6] [%]	%Inh [7] [%]	%Inh [8] [%]	%Inh [9] [%]	%Inh [10] [%]
Cl.Cl.NC(CNC(=O)c1cc(Br)c(-c2ccnc3[nH]ccc23)s1)c1ccccc1 (centres unmarked) [GSK1322949]	5	0	0	50	40	0	77	34	63	27
CN(C)CCOc1ccc(-c2cc(-c3ccc(Cl)c(O)c3)c(-c3ccncc3)[nH]2)cc1.Cl.Cl [SB-684387]	27	96.6	75	0	0	0	83	40	23	0
CCOc1nccc(-c2c(-c3ccc(F)cc3)ncn2C2CCNCC2)n1 [SB-249175]	12	5	0	0	11	34	27	31	0	1
COc1cc(Nc2nccc(N3CCC(NC(=O)Nc4ccc5c(c4)OCO5)C3)n2)cc(OC)c1OC (centres unmarked) [GSK1379766]	0	12	0	0	0	0	43	34	19	9
O=C(O)C(F)(F)F.O=c1[nH]ccc2nc(N[C@@H]3CCNC3)nc(Nc3cc(Cl)cc(Cl)c3)c12 [GSK2188764]	27	0	5	19	8	0	99.2	100	97.9	72
Cl.N#CCc1ccc(Nc2nccc(Nc3ccc(Oc4ccccc4)cc3)n2)cc1 [GW639905]	34	0	60	0	0	0	0	31	0	0
COc1ccc(C)c(Nc2ccnc(Nc3ccc(-c4cnc[nH]4)cc3)n2)c1.Cl [GW784041]	46	0	20	8	9	0	0	0	25	8
CC(C)c1nc(-c2cccc(NS(=O)(=O)c3c(F)cccc3F)c2)c(-c2ccnc(Nc3ccc(N4CCOCC4)nc3)n2)s1.Cl [GSK1723980]	94	100	96.4	16	37	41	93.1	13	32	2
COc1cccc2c(-c3ccncc3)c(-c3ccc(F)cc3)nn12 [GW468513]	11	38	1	3	0	0	90	0	0	1
O=C(Nc1n[nH]c2nc(-c3ccccc3O)ccc12)C1CC1 [SB-711880]	0	0	0	38	19	0	2	9	4	0
Cn1cc(-c2cnc(N)c3c(-c4ccc5c(c4)CCN5C(=O)Cc4ccccc4)csc23)cn1 [GSK2593074]	57	0	92.2	0	7	0	0	0	11	0
CC(C)(C)c1ccc(C(=O)Nc2cn3cc(-n4ccnc4)ccc3n2)cc1	0	19	15	31	0	0	7	0	6	7
Nc1ncc(-c2ccc3nccc(-c4ccncc4)c3c2)cc1S(=O)(=O)N1CCCCC1 [GSK1693850]	22	8	18	0	0	0	13	6	25	2
Cc1ccc(NC(=O)c2ccnc(N3CCCCC3)c2)cc1-c1ccc(C(=O)NCC2CC2)cc1 [GW775610]	0	77	12	9	6	0	0	24	0	0
CN(C)c1ncnc2nc[nH]c12 [SKF-31736]	0	9	0	0	0	0	40	0	0	8
COc1cccc(CC(=O)N2CCc3cc(-c4cn(C)c5ncnc(N)c45)ccc32)c1 [GSK2608899]	0	6	53	8	0	0	0	43	19	20
COc1cccc(-c2nc(-c3ccccc3)[nH]c2-c2ccncc2)c1 [SB-610250]	0	74	16	0	0	0	95.6	0	5	0
CN1CCN(Cc2ccc(NC(=O)Nc3ccc(N(C)c4ccnc(Nc5ccc(CS(C)(=O)=O)cc5)n4)cc3)cc2)CC1.Cl [GW827654]	69	0	8	19	10	60	51	42	27	23
Cc1ccc(-c2ccc3occ(-c4ccc(S(C)=O)cc4)c3c2)nn1 (centres unmarked)	0	0	0	0	0	0	5	14	15	7
Cc1ccc(O)cc1Nc1ccnc2cc(-c3ccc(CN4CCCCC4)o3)ccc12 [GW557777]	50	22	99.5	0	0	19	0	0	4	6
CN(c1ccc(F)c(NC(=O)c2cccc(OC(C)(C)C#N)c2Cl)c1)c1ccc2nc(NC(=O)C3CC3)sc2n1	0	94	0	4	0	22	34	0	0	2
CN(c1ccc(NC(=O)N2CCN(CCCN3CCOCC3)CC2)cc1)c1ccnc(Nc2ccc(CS(C)(=O)=O)cc2)n1.Cl [GW830899]	0	0	27	83	25	0	0	0	5	0

SMILES	%Inh [1] [%]	%Inh [2] [%]	%Inh [3] [%]	%Inh [4] [%]	%Inh [5] [%]	%Inh [6] [%]	%Inh [7] [%]	%Inh [8] [%]	%Inh [9] [%]	%Inh [10] [%]
COc1ccc(NC(=O)c2ccoc2)cc1-c1ccc(C(=O)NCC2CC2)cc1 [GW810437]	3	0	0	0	4	0	2	19	0	9
N#Cc1cnc2cc(-c3cnc(CNCCN4CCOCC4)s3)ccc2c1Nc1ccc(Oc2ccccc2)cc1 [GW664114]	62	0	0	0	44	93.9	37	24	12	24
CNc1nccc(-c2ccc3c(N)n[nH]c3c2)n1 [GSK2206003]	2	0	10	22	15	3	71	0	28	22
O=C(Nc1n[nH]c2nc(-c3cccc(O)c3)ccc12)C1CC1 [SB-711805]	4	46	0	53	17	0	0	0	19	0
Cc1ccc(Nc2ccnc(Nc3ccc(C)c(F)c3)n2)cc1O.Cl [GW582868]	12	50	50	0	0	0	44	34	0	0
O=C(Nc1c(F)cccc1F)c1cc(C(=O)c2ccccc2F)c[nH]1 [GSK1326180]	18	0	11	0	0	0	31	33	13	6
Cl.O=C(Nc1ccc(Oc2ccc3[nH]c(NC(=O)c4ccco4)nc3c2)cc1)Nc1cc(C(F)(F)F)ccc1F [GW683134]	1	69	0	0	0	0	30	29	0	0
Cc1ccc(NC(=O)c2cccc(N3CCCCC3)c2)cc1-c1ccc(C(=O)NCC2CC2)cc1 [GSK1917008]	26	88	22	6	3	0	23	27	11	0
CCn1cnc2c(NCc3ccccc3)ncnc21 [SKF-96418]	0	9	0	0	0	0	50	0	1	0
CS(=O)(=O)c1cccc(CNc2nc(Nc3ccc4c(c3)CCC(=O)N4)ncc2C(F)(F)F)c1	0	0	0	0	0	0	0	0	8	0
COC(=O)Nc1nc2cc(Oc3ccc(NC(=O)Nc4cccc(SC)c4)cc3)ccc2[nH]1.Cl [GW697999]	0	83	15	3	10	2	44	0	7	0
Fc1cc(Cl)ccc1Nc1ccnc2cc(-c3ccc(CN4CCOCC4)o3)ccc12 [GW560109]	35	39	86	13	0	46	25	24	0	0
COC(=O)Nc1nc2ccc(Oc3ccc(NC(=O)Nc4cc(C(F)(F)F)ccc4F)cc3)cc2[nH]1.Cl [GW654607]	0	62	20	0	0	0	13	51	0	0
CC(C)NCC(Cc1ccccc1)NC(=O)c1cc(Br)c(-c2ccnc3[nH]ccc23)s1.Cl.Cl (centres unmarked) [GSK1383281]	5	0	0	0	0	0	43	29	27	0
COc1cc(Nc2ccnc3cc(-c4ccncc4)ccc23)cc(OC)c1OC.Cl [GW494610]	37	60	19	0	9	90	42	2	0	9
COC(=O)Nc1nc2ccc(Oc3ccc(CC(=O)Nc4cc(C(F)(F)F)ccc4F)cc3)cc2[nH]1 [GW680903]	16	45	20	1	0	0	63	30	0	0
CC(C)c1nc(-c2ccc(F)c(NS(=O)(=O)c3c(F)cccc3F)c2)c(-c2ccnc(Nc3ccc(N4CCOCC4)nc3)n2)s1 [GSK1804250]	90	99.9	94.8	14	0	90	92.7	31	26	4
CN(c1ccc(NC(=O)Nc2cccc(Cl)c2)cc1)c1ccnc(N)n1.Cl [GW830707]	0	0	8	0	12	0	30	15	5	0
Cc1ccc(NC(=O)c2ccc(Cl)c(Cl)c2)cc1-c1ccc(C(=O)Nc2ccncc2)cc1 [GSK1398460]	6	34	10	7	10	0	6	28	24	0
Cc1ccccc1CC(=O)N1CCc2cc(-c3cn(C)c4ncnc(N)c34)ccc21 [GSK2603346]	2	0	71	0	0	0	10	0	13	19
Cc1cc(-c2c(-c3ccc(F)cc3)ncn2CCCN2CCOCC2)nc(N)n1 [SB-222517]	5	0	0	0	17	0	0	0	12	44
